Test results taken from publication PMC4336329 (PLoS ONE, 2015).
In all, about 310,000 compounds went through this assay and about 14,000 (4.5%) showed an effect of 50% or more. Effects have a minus sign here. Only a selection was taken, and strong results are over-represented in it overall.

target: human ether-à-go-go-related gene (hERG) potassium channel (human, UniProt Q12809); assay: primary screen, population patch clamp on CHO cells stably expressing hERG; higher = less effect of the substance
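Further: peak tail current of the secondary pulse compared with the same well before compound.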

human ether-à-go-go-related gene (hERG) potassium channel, sequence (Q12809 whole entry, looked up): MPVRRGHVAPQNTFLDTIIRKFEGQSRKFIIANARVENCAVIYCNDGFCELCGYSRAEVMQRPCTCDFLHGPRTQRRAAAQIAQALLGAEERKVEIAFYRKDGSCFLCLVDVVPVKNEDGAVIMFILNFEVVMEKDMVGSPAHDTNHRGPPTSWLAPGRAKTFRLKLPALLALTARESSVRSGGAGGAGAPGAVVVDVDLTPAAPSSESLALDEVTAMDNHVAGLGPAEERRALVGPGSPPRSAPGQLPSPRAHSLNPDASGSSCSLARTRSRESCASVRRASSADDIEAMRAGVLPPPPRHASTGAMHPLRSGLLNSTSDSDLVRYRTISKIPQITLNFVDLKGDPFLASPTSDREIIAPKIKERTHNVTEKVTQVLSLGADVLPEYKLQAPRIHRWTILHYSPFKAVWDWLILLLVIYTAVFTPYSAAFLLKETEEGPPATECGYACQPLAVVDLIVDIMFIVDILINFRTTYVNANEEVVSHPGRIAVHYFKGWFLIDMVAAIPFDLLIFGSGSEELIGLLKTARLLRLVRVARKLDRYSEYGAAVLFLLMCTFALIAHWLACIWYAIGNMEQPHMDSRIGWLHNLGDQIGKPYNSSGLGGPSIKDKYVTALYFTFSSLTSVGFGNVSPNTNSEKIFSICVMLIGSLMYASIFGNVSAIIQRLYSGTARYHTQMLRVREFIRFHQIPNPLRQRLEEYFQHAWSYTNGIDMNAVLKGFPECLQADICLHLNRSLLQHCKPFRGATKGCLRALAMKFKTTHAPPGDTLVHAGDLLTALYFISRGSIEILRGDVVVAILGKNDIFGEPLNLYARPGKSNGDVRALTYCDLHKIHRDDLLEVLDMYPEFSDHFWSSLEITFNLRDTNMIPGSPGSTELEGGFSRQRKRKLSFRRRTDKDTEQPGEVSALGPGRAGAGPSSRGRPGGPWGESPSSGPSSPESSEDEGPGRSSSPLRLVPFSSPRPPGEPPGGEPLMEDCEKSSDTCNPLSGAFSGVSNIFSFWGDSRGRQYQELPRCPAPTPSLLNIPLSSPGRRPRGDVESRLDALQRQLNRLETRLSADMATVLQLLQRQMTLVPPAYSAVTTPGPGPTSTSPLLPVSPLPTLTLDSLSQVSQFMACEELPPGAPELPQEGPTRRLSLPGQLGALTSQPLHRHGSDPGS

| Compound | hERG current change (%, negative = inhibition) at 10uM [%] |
| --- | --- |
| O=C(NC1CCN(c2ncccn2)CC1)c1ccccc1F | 18.6 |
| Cc1ccc(C(=O)ON=C2CCN(c3ccc([N+](=O)[O-])cc3)CC2)cc1 | -60.9 |
| Cn1c(CCN2CCCCC2)nc2cc(NC(=O)COc3ccc([N+](=O)[O-])cc3)ccc21 | -63.1 |
| CCC1(c2ccccc2)NC(=O)N(CC(=O)Nc2ccccc2N2CCCC2)C1=O (stereo not drawn) | 1.38 |
| Cc1cccc(CN2CCC(C(=O)Nc3cccc(-c4cccc(F)c4)c3)CC2)n1 | -74 |
| Cc1nn(C)c(Oc2ccc(Cl)cc2)c1C(=O)O | 12.8 |
| COc1ccc(C2(C(=O)Nc3ccc(C(=O)O)cc3)CCOCC2)cc1 | 9.95 |
| CCOC(=O)c1cc(-c2ccc(OC)cc2)n(CCC(=O)NC2CCN(Cc3ccccc3)CC2)c1C | -65.7 |
| Cc1ccc(-n2nc3c(=O)n(C(C)C(=O)NCCCc4ccccc4)nc(C)c3c2C)cc1 (stereo not drawn) | -55.2 |
| O=C(COC(=O)CCc1ccc(S(=O)(=O)N2CCOCC2)cc1)Nc1cccc(Cl)c1 | -30.3 |
| Cc1ccc(-c2nc3c(c(SCC(=O)N4CCOCC4)n2)COC(C)(C)C3)cc1 | 3.09 |
| COC(=O)c1ccc(CN2C(=O)NC3(CCCCC3C)C2=O)o1 (stereo not drawn) | -11.4 |
| O=C(COC(=O)CCSc1ccccc1Cl)NCc1ccco1 | 6.44 |
| CCNC(=O)OCC12CC3CC(CC(C3)C1)C2 | -5.85 |
| CC(C)(CO)NCc1ccccc1OCC(=O)Nc1ccccc1 | -14 |
| O=C(COc1ccc(S(=O)(=O)N2CCOCC2)cc1)N1CCN(Cc2ccc3c(c2)OCO3)CC1 | -10 |
| COc1ccc(N(C(C)C(=O)N/N=C/c2ccc(OCC(C)C)cc2)S(C)(=O)=O)cc1 (stereo not drawn) | -9.12 |
| CC1CCN(S(=O)(=O)c2ccc(NC(=O)[C@@H]3CCCC[C@@H]3C(=O)O)cc2)CC1 | 9.64 |
| C=CCNC(=O)c1ccc(N(Cc2ccc(Cl)cc2)S(C)(=O)=O)cc1 | -33.5 |
| O=C(NNc1ccccc1)C(=O)NNS(=O)(=O)c1ccc(CCCl)cc1 | 2.82 |
| CCCCCCCNC(=O)COc1ccc2c(c1)C(=O)CC(C)(C)O2 | -14.4 |
| COC(=O)c1ccc(C2c3c(oc4ccc(Cl)cc4c3=O)C(=O)N2CCN2CCOCC2)cc1 (stereo not drawn) | -35.2 |
| CC(Sc1nc2cc(Cl)ccc2s1)C(=O)Nc1ccc2c(c1)OCO2 (stereo not drawn) | 6.08 |
| Cn1c(=O)c2c(-c3ccc(C(C)(C)C)cc3)n(N3CCOCC3)cc2n(C)c1=O | -26.7 |

| Compound | hERG current change (%, negative = inhibition) at 10uM [%] |
| --- | --- |
| NC(N)=Nc1nc(-c2ccccc2)c2ccccc2n1 | -40.1 |
| CC1(/[N+]([O-])=C\c2ccccc2F)CCCCC1=O (stereo not drawn) | 8.53 |
| CCc1ccccc1N(CC(=O)NCc1ccco1)C(=O)CCC(=O)Nc1nccs1 | 0.493 |
| OCC1(CCCc2ccccc2)CCN(Cc2ccc(F)cc2)CC1 | -72.9 |
| CCOc1ccc2nc(NCCNC(=O)C(C)C)c(C)cc2c1 | -61 |
| CC(Oc1ccc(Cl)cc1)C(=O)NCCCn1ccnc1 (stereo not drawn) | -7.09 |
| O=C(O)c1ccccc1C(=O)c1ccc(N2CCCC2)c([N+](=O)[O-])c1 | 13.8 |
| COc1ccc(CNC(=O)CCn2c(=O)oc3ccccc32)cc1 | -5.31 |
| COc1ccc(-c2cn(-c3ccc(Cl)cc3)c3[n+]2CCCCC3)cc1.[Br-] | -31.9 |
| O=C(C1CCCN(S(=O)(=O)c2ccccc2)C1)N1CCCCCC1 (stereo not drawn) | -2.74 |
| COc1ccc(C(=O)N/N=C(\Cc2ncc[nH]2)c2ccccc2)cc1 | 2.43 |
| O=C(Nc1ccc(Br)c(C(F)(F)F)c1)c1ccc(C(F)(F)F)cc1 | 11.8 |
| CCC(C)NS(=O)(=O)c1cccs1 (stereo not drawn) | 7.86 |
| Cc1ccc(NS(=O)(=O)c2ccc(C(=O)NCc3ccccn3)cc2)cc1 | 18.8 |
| Cc1ccc(C)c(-c2cc(C(=O)Nc3cccnc3)c3ccccc3n2)c1 | -61 |
| CCOC(=O)C1(CCOc2ccccc2)CCN(Cc2cnc(C)[nH]2)CC1 | -48.3 |
| CC1c2cccn2CCN1S(=O)(=O)c1ccc(F)cc1 (stereo not drawn) | -52.3 |
| Cl.OC(COc1ccc(Br)cc1)CN1CCC(Cc2ccccc2)CC1 (stereo not drawn) | -85.9 |
| CC(Oc1ccc(Cl)cc1Cl)C(=O)NCCC1=CCCCC1 (stereo not drawn) | 4.46 |
| CC(C)(C)C(=O)Nc1sc2c(c1C#N)CCN(Cc1ccccc1)C2.Cl | 1.78 |
| CC(OC(=O)c1cccs1)C(=O)NC1CC1 (stereo not drawn) | -5.98 |
| Cn1c(C(=O)NCCC2=CCCCC2)cc2c(=O)n3ccccc3nc21 | 19.7 |
| CC(C(=O)NC(N)=O)N1C(=O)NC(c2ccccc2)(c2ccccc2)C1=O (stereo not drawn) | -14.9 |
| Cc1ccc(OCC(=O)N/N=C/c2cn(C)c3ccccc23)cc1 | 10.2 |

| Compound | hERG current change (%, negative = inhibition) at 10uM [%] |
| --- | --- |
| O=C(Nc1ccc(S(=O)(=O)N2CCCC2)cc1)c1ccc(Br)o1 | 14.8 |
| CNc1oc(-c2cccs2)nc1S(=O)(=O)c1ccccc1 | -18.7 |
| CCc1cccc(NC(=S)N(CCOC)C(C)c2ccco2)c1 (stereo not drawn) | -2.48 |
| Cc1ccc(C(=O)N2CCN(Cc3ccc4c(c3)OCO4)CC2)cc1C | -14.4 |
| CSc1nccc(Oc2cncc(Cl)c2)n1 | 8.61 |
| CCC(CC)C(=O)N1CC(=O)Nc2ccc(F)cc2C1c1ccccc1 (stereo not drawn) | -11.4 |
| Cc1cccc(N(Cc2ccccc2)C(=O)c2cccc(S(=O)(=O)N3CC(C)OC(C)C3)c2)c1 (stereo not drawn) | -9.56 |
| Cn1cccc1-c1nc2ccc([N+](=O)[O-])cc2[nH]1 | 4.4 |
| CCc1cc(Cl)c(OC)c(C(=O)NC[C@@H]2CCCN2CC)c1O.Cl | -59.2 |
| Cc1c(CCOC(=O)c2cccc([N+](=O)[O-])c2)sc[n+]1CC(=O)c1ccccc1.[Br-] | -51.1 |
| O=C(Cn1cnc2c(cnn2-c2ccccc2)c1=O)Nc1cc(S(=O)(=O)N2CCOCC2)ccc1Cl | -32.2 |
| COc1ccccc1Nc1nnc(SCc2cc(=O)n3cc(C)ccc3n2)s1 | -12.8 |
| COc1ccc(C(CNC(=O)C(C)c2ccc3cc(OC)ccc3c2)N(C)C)cc1 (stereo not drawn) | -7.44 |
| COC(=O)c1sccc1-n1cccc1C(=O)N1CCOCC1 | -44.5 |
| CC(C)C(=O)N1CCN(c2nc(-c3ccc(Cl)cc3)cs2)CC1 | -82.5 |
| C=CCN(Cc1ccc(Cl)s1)C(=O)CNC(=O)CNC(=O)c1ccc(Cl)cc1Cl | -70.6 |
| O=C(O)COCC(=O)N1CCCN(c2ccc(C(F)(F)F)cn2)CC1 | 14.3 |
| N=c1c2c3c(sc2nc2n1CCCCC2)CCCCC3 | -53 |
| CCC12CN(C(=O)c3ccc(OC)cc3)CC(CC)(CN(C(=O)c3ccc(OC)cc3)C1)C2=O | 3.45 |
| O=C1c2ccccc2N2C(=O)c3ccccc3C2N1Cc1ccco1 (stereo not drawn) | -27.4 |
| CC(C)Cn1c2nc3ccccc3nc2c2c(=O)n(CCN3CCOCC3)cnc21 | -48.1 |
| O=C(Cc1ccsc1)N1CCc2c([nH]c3ccccc23)C1c1ccccn1 (stereo not drawn) | 4.87 |
| O=C(CSc1ccc2c(c1)OCCO2)Nc1ccc(Cl)cn1 | 24.3 |
| O=C(NCC(=O)N1CCN(C(=O)c2ccco2)CC1)c1ccc(Br)cc1 | -53.9 |

| Compound | hERG current change (%, negative = inhibition) at 10uM [%] |
| --- | --- |
| CCN(c1ccccc1)S(=O)(=O)c1ccc(C(=O)Nc2ccccn2)cc1 | -8.37 |
| Cc1cccc(C)c1NC(=O)C(NC(=O)c1ccccn1)c1ccc([N+](=O)[O-])cc1 (stereo not drawn) | 7.6 |
| Cc1coc2c(C)c3oc(=O)c(CCC(=O)N4C[C@H]5C[C@@H](C4)c4cccc(=O)n4C5)c(C)c3cc12 | -50.6 |
| COc1ccc2nc(C)cc(SCC(=O)N/N=C/c3c(OC)ccc4ccccc34)c2c1 | 12.8 |
| COc1cc(Cl)ccc1NC(=S)N(CCN(C)C)C(C)c1ccncc1 (stereo not drawn) | -39.2 |
| CCn1c(CCNC(=O)c2ccc(OC)cc2)nnc1SCC(=O)Nc1ccccc1F | -22.7 |
| CC(C)C(=O)NNS(=O)(=O)c1ccccc1[N+](=O)[O-] | 3.1 |
| COc1ccc(C(c2nnnn2Cc2cccs2)N2CCN(c3ccccc3F)CC2)cc1OC.Cl (stereo not drawn) | -39.6 |
| COc1ccc(OC)c(S(=O)(=O)N2CCN(c3ccccn3)CC2)c1 | -12.5 |
| COc1ccc(CCN(C)C(=O)C2CCN(Cc3ccccc3)CC2)cc1OC.O=C(O)C(=O)O | 3.36 |
| CCCCCn1c(=O)c(C(=O)NCc2ccccc2)c(O)c2ccccc21 | 15.2 |
| Fc1ccccc1Nc1nc2ccccc2n2nnnc12 | 7.8 |
| CC(C)Cn1c(CN2C(=O)c3ccccc3C2=O)nc2ccccc2c1=O | 16.7 |
| OC(COc1ccccc1)CN1CCN(c2ncccn2)CC1 (stereo not drawn) | -22.9 |
| CC(OC(=O)CCCNC(=O)c1ccc(Cl)cc1)C(=O)N(C)Cc1ccccc1 (stereo not drawn) | -54.2 |
| CCn1c(SCC(=O)Nc2cccc(NC(C)=O)c2)nnc1-c1ccco1 | 14.8 |
| CCCCCn1c(CN2CCN(C)CC2)nc2c1c(=O)n(C)c(=O)n2C | -33.1 |
| CN1CCC(=O)N([C@H](CSc2ccccc2)c2ccccc2)CC1 | -64.9 |
| COc1cc(OC)cc(-c2nnc(SCc3c(F)cccc3Cl)o2)c1 | 0.324 |
| CC1C(=O)N2CCCc3cc(S(=O)(=O)N(C)Cc4ccccc4)cc1c32 (stereo not drawn) | -14.7 |
| CCc1ccc2[nH]c(=O)c(CN(CCN3CCCC3)C(=O)NC3CCCCC3)cc2c1 | -40.9 |
